# Rows were chosen to be rich in hits. Some 1.6% of all compounds tested hit in one or more screens of this group.
# KCNQ2 block: rat KCNQ2 potassium channel inhibitors, primary screen, cell-based, CHO-K1, FluxOR thallium flux, B-score; Potassium voltage-gated channel subfamily KQT member 2 (Rattus norvegicus), O88943; 20 min; stronger effect = lower value; B-score at 10 µM; 1.1% of 310,000 active; AID 2156, 2009;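 active = fluorescence ratio B-score at most minus 3 library SDs, with starting brightness B-score within 2 library SDs, cut at about -5.5 in these data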
# Target sequence (O88943 whole entry, looked up): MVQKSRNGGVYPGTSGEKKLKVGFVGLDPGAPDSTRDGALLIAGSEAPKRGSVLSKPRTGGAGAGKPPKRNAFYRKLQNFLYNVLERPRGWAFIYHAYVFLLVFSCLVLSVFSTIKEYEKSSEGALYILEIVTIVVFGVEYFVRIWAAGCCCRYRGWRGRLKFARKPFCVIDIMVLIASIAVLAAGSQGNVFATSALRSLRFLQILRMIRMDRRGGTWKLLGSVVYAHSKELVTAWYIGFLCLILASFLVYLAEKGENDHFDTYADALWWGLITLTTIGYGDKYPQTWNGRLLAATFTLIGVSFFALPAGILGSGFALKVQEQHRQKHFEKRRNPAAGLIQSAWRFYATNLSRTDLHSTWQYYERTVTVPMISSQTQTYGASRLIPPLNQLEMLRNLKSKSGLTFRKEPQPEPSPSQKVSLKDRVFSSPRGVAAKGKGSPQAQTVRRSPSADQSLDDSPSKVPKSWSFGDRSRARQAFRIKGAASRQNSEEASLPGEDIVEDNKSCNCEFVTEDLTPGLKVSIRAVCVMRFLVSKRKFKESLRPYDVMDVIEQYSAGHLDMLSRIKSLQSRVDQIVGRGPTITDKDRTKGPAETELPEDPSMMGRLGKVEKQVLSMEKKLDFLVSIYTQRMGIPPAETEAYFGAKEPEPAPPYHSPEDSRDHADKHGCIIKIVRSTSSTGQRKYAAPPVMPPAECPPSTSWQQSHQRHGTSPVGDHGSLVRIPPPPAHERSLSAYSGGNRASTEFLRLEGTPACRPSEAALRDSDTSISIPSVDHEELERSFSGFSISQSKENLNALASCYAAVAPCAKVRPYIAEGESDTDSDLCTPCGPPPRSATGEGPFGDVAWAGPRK
# KCNQ2 enhance: potentiators of rat KCNQ2 potassium channel; Potassium voltage-gated channel subfamily KQT member 2 (Rattus norvegicus), O88943; CHO-K1 KCNQ2, FluxOR thallium flux fluorescence; stronger effect = higher value; B-score at 10 µM; 0.54% of 310,000 active;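 active = fluorescence ratio B-score at least 3 SD of library B-scores, with initial fluorescence B-score within 3 of them, cut at about 5.3 in these data; same plate scores as AID 2156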;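 note: B-score of peak minus minimum over baseline fluorescence ratio after K+ and Tl+ stimulus; positive B-score means potentiation of KCNQ2 with more thallium influx and brighter signal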
# * = called active by the depositor; i = inactive; x = no result given.
SMILES,KCNQ2 block,KCNQ2 enhance
CC(OC(=O)c1ccccc1)C(=O)NCCC1=CCCCC1 (stereo not drawn),i,1.2
O=C(c1cc2c(s1)-c1ccccc1OC2)N1CCc2ccccc2C1,-5.6*,-5.6
Cc1ccccc1OCC(O)CNC1CCC(NCC(O)COc2ccccc2C)CC1 (stereo not drawn),-7.7*,-7.7
C=CC[C@@H]1C=C[C@H](O/N=C/c2ccc(C(=O)N3[C@H](c4ccc(C)cc4)[C@@H](C)CC[C@H]3C(=O)OC)cc2)[C@@H](CO)O1,-6.1*,-6.1
Oc1ccc(Cl)cc1C1=NNC(c2cccs2)C1 (stereo not drawn),i,12*
CCOc1ccccc1-n1nnnc1SCC(=O)O,i,0.01
CC1=NN(C(=O)c2ccc(Br)cc2)C(O)(C(F)(F)OC(F)(F)F)C1 (stereo not drawn),i,5.7*
CC1(C)CC(=O)C(N=Nc2cc3c(cc2[N+](=O)[O-])OCCO3)=C(O)C1,i,0.16
CCS(=O)(=O)Nc1ccc(C2=NN(S(=O)(=O)CC)C(c3cccs3)C2)cc1 (stereo not drawn),i,0.66
COc1cc(N/N=C(\C)c2ccc(O)c(C)c2)nc(-c2ccccc2)n1,i,x
CCOc1ccc(S(=O)(=O)Nc2nc3ccccc3nc2Nc2ccc(N3CCOCC3)cc2)cc1,-5.6*,-5.6
CC(C)(C)c1ccc(NC(=O)c2ccc(=O)[nH]n2)cc1,i,1.7
Cc1cccc(N(C)S(=O)(=O)c2ccc(-c3cnc(C4CC4)o3)cc2)c1,-9.9*,-9.9
CN(C1CCCCC1)S(=O)(=O)c1cccc2nsnc12,i,0.13
O=C(Cc1ccccc1)NNC(=O)Nc1ccccc1,i,1.3
C/C(=N\NC(=O)c1ccc(Br)o1)c1cc2c(cc1NC(=O)CCC(=O)O)OCO2,i,x
CC(OC(=O)CCCN=C1NS(=O)(=O)c2ccccc21)C(=O)Nc1ccccc1F (stereo not drawn),i,0.81
O=C(COC(=O)c1cccc(C(=O)OCC(=O)NCc2ccc(F)cc2)n1)NCc1ccc(F)cc1,i,0.06
COc1ccccc1N1CCN(C(=O)c2oc3ccc(Br)cc3c2C)CC1,i,x
COc1ccc(CCNC(=O)C2CC2)cc1OC,i,x
CC(C)(C)c1cc(C(=O)Nc2cccc3ccccc23)ccn1,-5.8*,-5.8
O=c1ccc2cc(S(=O)(=O)NCc3ccccc3)ccc2[nH]1,i,0.16
COc1cc(C2CC(=O)c3c(O)cc(O)cc3O2)ccc1O (stereo not drawn),i,x
COc1ccc2oc(=O)c(C(=O)C[n+]3cccc(C)c3)cc2c1,i,0.94
Cc1ccc2c(c1)N(CC(=O)N1CCCCCC1)C(=O)C(C)O2 (stereo not drawn),i,x
SMILES,KCNQ2 block,KCNQ2 enhance
O=C1NC2(CCN(Cc3ccccc3)CC2)Oc2ccccc21,i,x
COC(=O)c1c(NC(=O)c2ccccc2N(C)S(=O)(=O)c2ccccc2)sc2c1CCCC2,i,x
O=c1c2cc(Cl)ccc2nc(-c2ccccc2Cl)n1O,i,2.5
CN(CCc1ccccc1)C(=O)c1cc(COc2cccc(C(F)(F)F)c2)on1,-5.5*,-5.5
CCNC(=O)C12CCC(C)(C(=O)O1)C2(C)C (stereo not drawn),i,0.38
Cc1cccc(C)c1N1CCN(CCn2c(=S)[nH]c3ccccc3c2=O)CC1,i,0.71
CCOC(=O)c1cnn(-c2ccccc2)c1-n1cccc1C(=O)C(=O)Nc1ccccc1C(F)(F)F,-7*,-7
CCOC(=O)C1=C(c2ccccc2)NC(N)=NC1c1ccc(OCc2ccc(Cl)cc2)c(OC)c1 (stereo not drawn),-6.2*,-6.2
CC(=O)Nc1ccc(NC(=O)N(c2ccccc2)c2ccccc2)cc1,i,x
O=C(NCCCl)Nc1ccccc1OCCOc1ccccc1NC(=O)NCCCl,i,x
Cc1ccc(NC(=S)NC(=O)c2ccc(-c3ccc(Cl)cc3)o2)c(O)c1,i,1.1
O=C1NC(c2ccccc2)=C(c2ccc3ccccc3n2)C(c2ccccc2)N1 (stereo not drawn),i,x
COc1nc(OC)nc(Oc2ccc(Cl)cc2[N+](=O)[O-])n1,i,x
CC1CCN(S(=O)(=O)c2cccc(C(=O)NNC(=O)c3ccco3)c2)CC1,i,1.2
CC(C)(C)NC(=O)CSc1nnc(-c2ccccn2)n1Cc1ccccc1,i,8.1*
CCOc1ccccc1N1CC(C(=O)Nc2cc(S(C)(=O)=O)ccc2Cl)CC1=O (stereo not drawn),i,1.8
CO/C=C\C=C/c1nnn(-c2ccc(Cl)cc2)n1,-6.9*,-6.9
O=C(Nc1cccc(Cl)c1)N1N=CCC1c1ccccc1 (stereo not drawn),-6.2*,-6.2
N=c1c2c(-c3ccccc3)c(-c3ccccc3)oc2ncn1CCN1CCOCC1,i,x
O=C1CC(c2ccccc2)=Nc2ccccc2N1Cc1ccccc1,-6.2*,-6.2
COc1ccc(C(=O)N/C(=C/c2ccc(Cl)cc2)C(=O)Nc2ccc(C(=O)O)cc2)cc1,i,x
CCOC(=O)c1sc(=S)n(C)c1NC(=O)c1ccccc1,i,x
COc1ccc(NC(=O)/C(Cl)=C(/Cl)S(=O)(=O)Cc2ccc(C)cc2)cn1,i,5.4*
O=C(O)c1oc2ccccc2c1CSc1ccc(Cl)cc1,i,2.9
CC(CCc1ccccc1)NC(=O)CN1CCc2ccccc2C1 (stereo not drawn),-5.8*,-5.8
SMILES,KCNQ2 block,KCNQ2 enhance
Cc1ccc(S(=O)(=O)Oc2ccccc2/C=N/NC(N)=S)cc1,i,0.42
COc1ccc(CCNC(=O)CCC2COc3ccccc3O2)cc1OC (stereo not drawn),i,1.4
CCN1CCc2nc3sc(C(=O)N4CCc5ccccc5C4)c(N)c3cc2C1,i,x
Cc1nc(NC(=O)c2cccc(Cl)c2)sc1C(=O)N1CCCCC1,-7.5*,-7.5
CCN(CC)C(=O)Oc1ccc2ccccc2c1Br,i,x
Cc1ccc(C)c(-c2cc(C(=O)Nc3cccc(C(=O)O)c3)c3ccccc3n2)c1,i,x
Cc1ccc(C)c(NS(=O)(=O)c2cc(C(=O)Nc3ccccc3-c3ccccc3)ccc2C)c1,-6.2*,-6.2
COc1ccc(CNS(=O)(=O)c2c(C(=O)N3CCCCCC3)c(C)n(C)c2C)cc1,i,x
Cc1ccc(C(C)C)c(OCCOCCN2CCNCC2)c1,i,x
Cc1cccc(/C=N/n2c(C3CCCCC3)n[nH]c2=S)c1,i,x
COc1ccc2oc(C(=O)OCC(=O)N(C)CC(=O)Nc3ccc(F)cc3)c(C)c2c1,i,4.5
Nc1nc2c(Cl)ccc(Cl)c2s1,i,6*
CC(C)(C)N/N=C1\CC(c2ccccc2)Oc2ccccc21 (stereo not drawn),-7.2*,-7.2
CN(Cc1ccccc1)C(=S)NC(=O)c1ccc(-c2ccccc2)cc1,i,7.1*
CCOc1cc(C)c(C(C)C)cc1S(=O)(=O)n1cnc(C)c1,i,8.7*
Oc1ccc(NCc2cccc(OCc3ccc(F)cc3)c2)cc1,-5.8*,-5.8
CC(=O)c1ccc(N(C(=O)CNC(=O)c2cccs2)C(C(=O)NCC2CCCO2)c2ccccc2)cc1 (stereo not drawn),i,0.47
CC(C)Cc1nc2n[nH]c(N)c2c2c1CCCC2,i,2.6
COc1ccccc1C(C)NCC(=O)Nc1c(F)cccc1F (stereo not drawn),i,0.99

# Source: PubChem (Johns Hopkins Ion Channel Center)
